# Reference: PubChem BioAssay AID1159580 (chemical genetic matrix, 2015)
# Screen size: about 5,500 compounds; about 2,000 (36%) were called active. Roughly 18% stayed inconclusive and do not appear here. Some of the results follow. A number with no mark means an inactive call. Cut-off read from the data, not from the text of the source: active = normalized growth mostly below about 0.91 (no sharp cut-off); inconclusive = no clear call, values can overlap the other calls; inactive = mostly above about 0.92.
# Assay: chemical genetic growth profiling, strain panel (AID 1159580);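 note: tested at 20 µM; growth read once vehicle control cultures reached saturation at 30 °C; 1 = growth at the plate median or of vehicle wells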
# Details: S. cerevisiae deletion strains, growth OD
smiles,measurement,setting,value
CC(C)(OC(=O)c1ccccc1)[C@@H]1Cc2cc3ccc(=O)oc3cc2O1,normalized growth,"locus YBR021W, strain FUR4, stronger effect = lower value",0.939
same,normalized growth,"locus YBR229C, strain ROT2, stronger effect = lower value",0.986
same,normalized growth,"locus YCL029C, strain bik1, stronger effect = lower value",1.01
same,normalized growth,"locus YDL035C, strain GPR1, stronger effect = lower value",0.927
same,normalized growth,"locus YDL074C, strain BRE1, stronger effect = lower value",0.95
same,normalized growth,"locus YDL101C, strain DUN1, stronger effect = lower value",0.975
same,normalized growth,"locus YDL185W, strain tfp1, stronger effect = lower value",0.956
same,normalized growth,"locus YDL192W, strain arf1, stronger effect = lower value",0.982
same,normalized growth,"locus YDR101C, strain arx1, stronger effect = lower value",0.975
same,normalized growth,"locus YDR150W, strain NUM1, stronger effect = lower value",0.989
same,normalized growth,"locus YDR162C, strain NBP2, stronger effect = lower value",0.834 (active)
same,normalized growth,"locus YDR318W, strain mcm21, stronger effect = lower value",0.954
same,normalized growth,"locus YDR388W, stronger effect = lower value",0.994
same,normalized growth,"locus YDR502C, strain sam2, stronger effect = lower value",0.956
same,normalized growth,"locus YEL061C, strain CIN8, stronger effect = lower value",0.992
same,normalized growth,"locus YER110C, stronger effect = lower value",0.973
same,normalized growth,"locus YER155C, strain BEM2, stronger effect = lower value",0.999
same,normalized growth,"locus YER167W, strain BCK2, stronger effect = lower value",0.991
same,normalized growth,"locus YGL078C, strain dbp3, stronger effect = lower value",0.957
same,normalized growth,"locus YGL086W, strain mad1, stronger effect = lower value",0.987
same,normalized growth,"locus YGL248W, strain PDE1, stronger effect = lower value",0.94
same,normalized growth,"locus YGR078C, strain PAC10, stronger effect = lower value",0.945
same,normalized growth,"locus YGR135W, strain pre9, stronger effect = lower value",0.951
same,normalized growth,"locus YGR229C, strain SMI1, stronger effect = lower value",0.885
same,normalized growth,"locus YGR252W, strain gcn5, stronger effect = lower value",0.805
same,normalized growth,"locus YHR030C, strain SLT2, stronger effect = lower value",0.989
same,normalized growth,"locus YHR079C, strain IRE1 (second series), stronger effect = lower value",1
same,normalized growth,"locus YHR094C, strain hxt1, stronger effect = lower value",1
same,normalized growth,"locus YHR129C, strain ARP1, stronger effect = lower value",0.989
same,normalized growth,"locus YHR200W, strain rpn10, stronger effect = lower value",0.976
same,normalized growth,"locus YIL066C, strain RNR3, stronger effect = lower value",0.927
same,normalized growth,"locus YIL073C, strain SPO22, stronger effect = lower value",0.945
same,normalized growth,"locus YIL125W, strain kgd1, stronger effect = lower value",1
same,normalized growth,"locus YIR030C, strain dcg1, stronger effect = lower value",0.988
same,normalized growth,"locus YJL095W, strain BCK1, stronger effect = lower value",0.89
same,normalized growth,"locus YJL134W, strain LCB3, stronger effect = lower value",0.989
same,normalized growth,"locus YJL168C, strain set2, stronger effect = lower value",0.983
same,normalized growth,"locus YJL187C, strain SWE1 (second series), stronger effect = lower value",0.958
same,normalized growth,"locus YJR043C, strain POL32, stronger effect = lower value",0.978
same,normalized growth,"locus YJR075W, strain HOC1, stronger effect = lower value",0.976
same,normalized growth,"locus YKL009W, strain mrt4, stronger effect = lower value",0.958
same,normalized growth,"locus YKL068W, stronger effect = lower value",0.992
same,normalized growth,"locus YKL085W, strain MDH1 (second series), stronger effect = lower value",1
same,normalized growth,"locus YKL085W, strain MDH1, stronger effect = lower value",1
same,normalized growth,"locus YKR001C, strain vps1, stronger effect = lower value",0.997
same,normalized growth,"locus YLR039C, strain RIC1, stronger effect = lower value",1.05
same,normalized growth,"locus YLR058C, strain SHM2, stronger effect = lower value",0.975
same,normalized growth,"locus YLR102C, strain apc9, stronger effect = lower value",0.984
same,normalized growth,"locus YLR262C, strain YPT6, stronger effect = lower value",1.02
same,normalized growth,"locus YLR268W, strain sec22, stronger effect = lower value",0.977
same,normalized growth,"locus YLR330W, strain CHS5, stronger effect = lower value",0.976
same,normalized growth,"locus YLR342W, strain FKS1 (second series), stronger effect = lower value",1.01
same,normalized growth,"locus YLR371W, strain rom2, stronger effect = lower value",0.994
same,normalized growth,"locus YLR418C, strain cdc73, stronger effect = lower value",0.828 (active)
same,normalized growth,"locus YML016C, strain PPZ1, stronger effect = lower value",0.982
same,normalized growth,"locus YML032C, strain rad52, stronger effect = lower value",0.97
same,normalized growth,"locus YML124C, strain tub3, stronger effect = lower value",0.974
same,normalized growth,"locus YMR078C, strain ctf18, stronger effect = lower value",0.976
same,normalized growth,"locus YMR223W, strain ubp8, stronger effect = lower value",0.945
same,normalized growth,"locus YMR307W, strain GAS1, stronger effect = lower value",0.895
same,normalized growth,"locus YNL067W, strain RPL9B, stronger effect = lower value",0.96
same,normalized growth,"locus YNL128W, strain TEP1, stronger effect = lower value",0.981
same,normalized growth,"locus YNL233W, strain BNI4, stronger effect = lower value",0.968
same,normalized growth,"locus YNL250W, strain rad50, stronger effect = lower value",0.991
same,normalized growth,"locus YNL271C, strain bni1, stronger effect = lower value",0.938
same,normalized growth,"locus YNL298W, strain CLA4, stronger effect = lower value",0.942
same,normalized growth,"locus YNL307C, strain MCK1, stronger effect = lower value",0.975
same,normalized growth,"locus YNL322C, strain KRE1, stronger effect = lower value",0.984
same,normalized growth,"locus YNR052C, strain pop2, stronger effect = lower value",0.983
same,normalized growth,"locus YOL006C, strain TOP1, stronger effect = lower value",0.761
same,normalized growth,"locus YOL012C, strain htz1",1.01
same,normalized growth,"locus YOL147C, strain pex11, stronger effect = lower value",0.986
same,normalized growth,"locus YOR061W, strain CKA2, stronger effect = lower value",0.976
same,normalized growth,"locus YOR069W, strain VPS5, stronger effect = lower value",0.983
same,normalized growth,"locus YOR136W, strain idh2, stronger effect = lower value",0.987
same,normalized growth,"locus YOR144C, strain elg1, stronger effect = lower value",0.973
same,normalized growth,"locus YOR184W, strain ser1, stronger effect = lower value",0.861 (active)
same,normalized growth,"locus YOR316C, strain cot1, stronger effect = lower value",0.976
same,normalized growth,"locus YPL241C, strain CIN2, stronger effect = lower value",0.982
same,normalized growth,"locus YPR119W, strain clb2, stronger effect = lower value",0.993
same,normalized growth,"locus YPR141C, strain kar3, stronger effect = lower value",0.995
same,normalized growth,"locus YPR163C, strain tif3, stronger effect = lower value",0.973
same,normalized growth,"locus YPR167C, strain met16, stronger effect = lower value",0.98
same,normalized growth,"strain wtn01, stronger effect = lower value",0.986
